# Reference: PubChem BioAssay (EPA / NIEHS)
# Values joined by “and” are separate entries in the source; they are usually repeats but may differ in a detail not shown here. Identical values can stand only once. More than one record can exist for a structure, and the calls need not agree. Active and inactive are the calls of the source. How the source made its calls: active means hit-call score of the fitted dose curve at least 0.9, where 1 is the maximum; inactive means score below 0.9.
# How the values were obtained:
# [1] = CCTE_Simmons_MITO_basal_resp_rate: CCTE's HepG2 Seahorse XF Respirometric Screening Assay at Basal Respiratory State, Simmons Lab (AID 2284001); settings: actives raise or lower the signal
# How it was run: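 Basal-phase OCR in HepG2 cells, read at 6-min intervals across a 72-min run, with test compound injected at 125 nM–100 uM final (7 points). Fitted both directions against DMSO; three biological replicates per concentration.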
# [2] = CCTE_Simmons_MITO_max_resp_rate: CCTE's HepG2 Seahorse XF Respirometric Screening Assay at Maximal Respiratory State [uncoupled], Simmons Lab (AID 2284002); settings: actives raise or lower the signal
# How it was run: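 HepG2, Seahorse XF96, maximal OCR post-FCCP. Cpd 125 nM–100 uM final (7 conc), n=3 biological. Kinetic reads every 6 min (3 min mix/3 min measure) over 72 min; fit bidirectional vs DMSO.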
# [3] = CCTE_Simmons_MITO_inhib_resp_rate: CCTE's HepG2 Seahorse XF Respirometric Screening Assay at Inhibited Respiratory State [full ETC block], Simmons Lab (AID 2284006); settings: actives raise or lower the signal
# How it was run: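 OCR read-out in the inhibited phase following rotenone/antimycin A, after compound and FCCP injections, in HepG2 cells. Seven concentrations (125 nM to 100 uM final), three biological replicates, 6-min cycles over 72 min; DMSO baseline.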
# [4] = CCTE_Harrill_HTTr_Viability_MCF7: CCTE's 6-hour Cell Viability Assessment for the High-Throughput Transcriptomics (HTTr) Platform, in MCF-7 cells cultured in DMEM + 10% fetal bovine serum, Harrill Lab (AID 2284010)
# How it was run: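 PI exclusion, high-content imaging; 8-pt dilution series, 6 h exposure; bidirectional fit vs DMSO (neg. ctrl/baseline); gain of signal = loss of membrane integrity.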
# [5] = CCTE_Harrill_HTTr_Apoptosis_MCF7: CCTE's 6-hour Apoptosis Assessment for the High-Throughput Transcriptomics (HTTr) Platform, in MCF-7 cells cultured in DMEM + 10% fetal bovine serum, Harrill Lab (AID 2284011)
# How it was run: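 Read-out: CellEvent Caspase 3/7 Green signal by high content imaging, gain-of-signal indicating apoptosis. MCF-7 cells, DMEM + 10% FBS, eight-point dilution series, 6 h exposure. Curves fitted bidirectionally relative to DMSO negative control.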
# [6] = CCTE_Shafer_MEA_acute_spike_number: CCTE's Neural Acute Assay for Total Number of Spikes, Shafer Lab (AID 2284008);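 on AC50: curve fitted for decrease in spike count so AC50 reflects inhibitors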
# How it was run: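 Rat cortical cultures, DIV 13/15, 37 C. 40 min baseline rec, cpd 0.03-40 uM, 40 min post-dose rec. Band-pass 300-5000 Hz, spike threshold 8x rms; % change in spike count per well, DMSO neg ctrl, loss-of-signal fit.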
# [7] = CCTE_Shafer_MEA_acute_firing_rate_mean: CCTE's Neural Acute Assay for Mean Firing Rate, Shafer Lab (AID 2284009);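 further: analyzed for loss of signal so actives lower firing rate relative to DMSO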
# How it was run: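 Primary rat cortical neurons on 16-electrode MEA wells were exposed on DIV 13 or 15 to compound (0.03-40 uM). Spike counts per recording time, averaged over electrodes, were compared between 40-min baseline and 40-min post-exposure recordings as percent change.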
# [8] = CCTE_Shafer_MEA_acute_burst_number: CCTE's Neural Acute Assay for Single-Electrode Bursts, Shafer Lab (AID 2284013)
# How it was run: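 Primary rat cortical neurons on 16-electrode MEA wells, DIV 13 or 15, exposed to compound (0.03-40 uM; ≥3 wells); 40-min recordings at 37 C before and after treatment. Burst count expressed as percent change from baseline, DMSO as negative control.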
# [9] = CCTE_Shafer_MEA_acute_per_burst_spike_number_mean: CCTE's Neural Acute Assay for Average Number of Spikes Per Burst, Shafer Lab (AID 2284015);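 further: hits are decreases in mean spikes per burst versus baseline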
# How it was run: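 Percent change in mean spikes per single-electrode burst is compared between a 40 min baseline and a 40 min recording with compound (0.03-40 uM). Cultures were rat cortical neurons on MEA plates at DIV 13 or 15, recorded at 37 C, with DMSO as the negative control.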
# [10] = CCTE_Shafer_MEA_acute_interburst_interval_mean: CCTE's Neural Acute Assay for Mean Interburst Interval, Shafer Lab (AID 2284016);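 further: percent change of mean interburst interval versus each well's own pre-dose baseline; curves fitted for decrease in interburst interval relative to DMSO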
# How it was run: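 Percent change in mean single-electrode interburst interval was calculated per well from 40 min recordings before and after compound (0.03-40 uM). Recordings were made at 37 C on rat cortical cultures at DIV 13 or 15, with spikes detected at 8x rms threshold.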
# [11] = CCTE_Shafer_MEA_acute_burst_percentage_mean: CCTE's Neural Acute Assay for Percentage of Spikes in a Burst, Shafer Lab (AID 2284017);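 on AC50: curve fitted for loss of signal so potency reflects decreased burst percentage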
# How it was run: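 Well-level mean burst percentage from a 40-min recording after compound (0.03-40 uM) expressed as percent change from a 40-min baseline at 37C. Cultures: primary rat cortical neurons on MEA, dosed on DIV 13 or 15; fitted downward relative to DMSO.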
# [12] = CCTE_Shafer_MEA_acute_burst_percentage_std: CCTE's Neural Acute Assay for Standard Deviation of Burst Percentage, Shafer Lab (AID 2284018);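 further: fitted in the negative direction so actives lower burst percentage SD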
# How it was run: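 Value is percent change from baseline in the across-electrode SD of spikes-in-bursts percentage, wells with >/= 10 active electrodes. Acute 40-min exposure to 0.03-40 uM on DIV 13 or 15 rat cortical cultures, recorded at 37 C after 40-min baseline.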
# [13] = CCTE_Shafer_MEA_acute_per_network_burst_spike_number_mean: CCTE's Neural Acute Assay for Average Number of Spikes in a Network Burst, Shafer Lab (AID 2284019);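 on AC50: curve fitted for loss of signal so actives reduce spikes per network burst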
# How it was run: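 Percent change from baseline in mean spikes per network burst, spikes detected at 8x rms noise. Each compound at 0.03-40 uM in at least three wells of rat cortical cultures, recorded 40 min before and 40 min during exposure.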
# [14] = CCTE_Shafer_MEA_acute_per_network_burst_spike_number_std: CCTE's Neural Acute Assay for Standard Deviation of Number of Spikes in a Network Burst, Shafer Lab (AID 2284020);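 further: fitted for decrease in spike-number SD versus DMSO so actives lower it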
# How it was run: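 Endpoint: percent change from 40 min baseline in standard deviation of spikes per network burst, after 40 min compound exposure (0.03-40 uM, 37 C). Cortical rat neurons on MEA at DIV 13 or 15; spikes detected at 8x rms noise, 300-5000 Hz band-pass.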
# [15] = CCTE_Shafer_MEA_acute_per_network_burst_electrodes_number_mean: CCTE's Neural Acute Assay for Mean Number of Electrodes in a Network Burst, Shafer Lab (AID 2284021);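 further: curves fitted for decreases only so hits reduce electrodes per burst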
# How it was run: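 Readout: % change in mean electrodes active per network burst, post- vs pre-treatment, each well. Spikes detected at 8x rms noise after 300-5000 Hz band-pass; rat cortical cultures, DIV 13/15, compounds 0.03-40 uM, DMSO baseline.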
# [16] = CCTE_Shafer_MEA_acute_network_burst_percentage: CCTE's Neural Acute Assay for Percentage of Network Bursts, Shafer Lab (AID 2284022);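 further: curves fitted for loss so actives lower network burst percentage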;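 on outcome: rat primary cortical neuron networks on multiwell MEA recorded 40 min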
# How it was run: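 Rat cortical cultures, DIV 13/15; 20 min equilibration, 40 min baseline, compound 0.03-40 uM, 40 min recording, 37 C. Spikes: 300-5000 Hz band-pass, threshold 8x rms noise. Readout: % change in network-burst spike fraction; loss direction vs DMSO.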
# [17] = CCTE_Shafer_MEA_acute_cross_correlation_area: CCTE's Neural Acute Assay for Area of Cross Correlation, Shafer Lab (AID 2284024);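 further: area under pooled inter-electrode spike cross-correlation near zero lag as percent change from own baseline; curves fitted for loss of cross-correlation area so actives lower synchrony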;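 on outcome: rat primary cortical neuron networks on 48-well MEA at DIV 13 or 15 with 40 min exposure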
# How it was run: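 Rat cortical cultures, DIV 13/15, MEA; spikes detected at 8x rms noise (300-5000 Hz band-pass). Compound 0.03-40 uM, ≥3 wells each. Readout: % change in pooled inter-electrode cross-correlation area vs own baseline; DMSO negative control.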
# [18] = CCTE_Shafer_MEA_acute_cross_correlation_HWHM: CCTE's Neural Acute Assay for Cross Correlation at Half Width at Half Maximum, Shafer Lab (AID 2284026);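 further: percent change per well from pre-dose baseline in spike cross-correlogram half width; hits are a decrease in cross-correlogram half width relative to DMSO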;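 on outcome: spontaneous network firing of rat primary cortical neurons on multiwell microelectrode arrays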
# How it was run: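 Read-out: half width at half maximum of action-potential cross-correlogram, percent change versus pre-treatment baseline, fitted in loss direction against DMSO. Rat cortical cultures, DIV 13 or 15, dosed 0.03-40 uM, 40-min recordings at 37 C.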
smiles,measurement,setting,value
CC(C)(O)C(=O)Nc1ccc([N+](=O)[O-])c(C(F)(F)F)c1,AC50,[1],40.9 µM (active)
same,AC50,[2],50 µM (active)
same,outcome,[3],inactive
same,outcome,[4],inactive
same,outcome,[5],inactive
CCC(C)(CC)c1cc(NC(=O)c2c(OC)cccc2OC)on1,outcome,[6],inactive
same,outcome,[7],inactive
same,outcome,[4],inactive
same,outcome,[5],inactive
same,outcome,[8],inactive
same,outcome,[9],inactive
same,outcome,[10],inactive
same,outcome,[11],inactive
same,outcome,[12],inactive
same,outcome,[13],inactive
same,outcome,[14],inactive
same,outcome,[15],inactive
same,outcome,[16],inactive
same,outcome,[17],inactive
same,AC50,[18],11.4 µM (active)
C=CC(N)=O,outcome,[6],inactive
same,outcome,[7],inactive
same,outcome,[4],inactive
same,outcome,[5],inactive
same,outcome,[8],inactive
same,outcome,[9],inactive
same,outcome,[10],inactive
same,outcome,[11],inactive
same,outcome,[12],inactive
same,outcome,[13],inactive
same,outcome,[14],inactive
same,outcome,[15],inactive
same,outcome,[16],inactive
same,outcome,[17],inactive
same,outcome,[18],inactive
ClC1=C(Cl)[C@]2(Cl)[C@@H]3[C@@H](Cl)[C@H]4O[C@H]4[C@@H]3C1(Cl)C2(Cl)Cl,AC50,[6],106 nM (active)
same,AC50,[7],107 nM (active)
same,outcome,[4],inactive
same,outcome,[5],inactive
same,AC50,[8],0.054 µM (active)
same,outcome,[9],inactive
same,outcome,[10],inactive
same,AC50,[11],0.0303 µM (active)
same,outcome,[12],inactive
same,AC50,[13],0.0709 µM (active)
same,AC50,[14],0.248 µM (active)
same,AC50,[15],0.0956 µM (active)
same,AC50,[16],0.0884 µM (active)
same,AC50,[17],0.118 µM (active)
same,AC50,[18],0.458 µM (active)
CC#Cc1cc(C)nc(Nc2ccccc2)n1,AC50,[6],4070 nM (active)
same,AC50,[7],4060 nM (active)
same,outcome,[4],inactive
same,outcome,[5],inactive
same,AC50,[8],2.85 µM (active)
same,AC50,[9],7.84 µM (active)
same,AC50,[10],4.15 µM (active)
same,AC50,[11],6.86 µM (active)
same,AC50,[12],4.1 µM (active)
same,AC50,[13],2.62 µM (active)
same,AC50,[14],4.76 µM (active)
same,AC50,[15],2.57 µM (active)
same,AC50,[16],31 µM (active)
same,outcome,[17],inactive
same,AC50,[18],5.98 µM (active)
NS(=O)(=O)C(F)(F)C(F)(F)C(F)(F)C(F)(F)C(F)(F)C(F)(F)C(F)(F)C(F)(F)F,AC50,[1],34.9 µM (active)
same,outcome,[2],inactive
same,outcome,[3],inactive
same,outcome,[4],inactive
same,outcome,[5],inactive
CO/C=C(/C(=O)OC)c1ccccc1COc1cccc(C(F)(F)F)n1,AC50,[1],2.02 µM (active)
same,AC50,[2],1.3 µM (active)
same,AC50,[3],1.1 µM (active)
same,AC50,[6],278 nM (active)
same,AC50,[7],280 nM (active)
same,outcome,[4],inactive
same,outcome,[5],inactive
same,AC50,[8],0.239 µM (active)
same,outcome,[9],inactive
same,AC50,[10],5 µM (active)
same,AC50,[11],5.12 µM (active)
same,outcome,[12],inactive
same,outcome,[13],inactive
same,outcome,[14],inactive
same,outcome,[15],inactive
same,AC50,[16],5 µM (active)
same,AC50,[17],0.313 µM (active)
same,AC50,[18],5.05 µM (active)
CCCCCCCCCC[N+](C)(C)CCCCCCCCCC,AC50,[1],8.58 µM (active)
same,AC50,[2],26.4 µM (active)
same,outcome,[3],inactive
same,AC50,[6],2810 nM (active)
same,AC50,[7],2880 nM (active)
same,outcome,[4],inactive
same,outcome,[8],inactive
same,AC50,[9],9.61 µM (active)
same,outcome,[10],inactive
same,AC50,[11],8.11 µM (active)
same,AC50,[12],20 µM (active)
same,AC50,[13],9.23 µM (active)
same,AC50,[14],5.37 µM (active)
same,AC50,[15],12.5 µM (active)
same,AC50,[16],29.4 µM (active)
same,outcome,[17],inactive
same,AC50,[18],1.63 µM (active)
CC(C)(c1ccccc1)c1ccc(O)cc1,AC50,[1],19.9 µM (active)
same,AC50,[2],37.7 µM (active)
same,outcome,[3],inactive
same,outcome,[4],inactive
same,outcome,[5],inactive
N#Cc1ccc(N(CC(N)=O)CC(F)(F)F)cc1C(F)(F)F,outcome,[1],inactive
same,outcome,[2],inactive
same,outcome,[3],inactive
same,outcome,[4],inactive
same,outcome,[5],inactive
COc1ccc(O)c(C(C)(C)C)c1,AC50,[1],44 µM (active)
same,outcome,[2],inactive
same,outcome,[3],inactive
same,AC50,[6],3.04 µM (active) and 633 nM (active)
same,outcome,[6],inactive
same,AC50,[7],3.03 µM (active) and 679 nM (active)
same,outcome,[7],inactive
same,outcome,[4],inactive
same,outcome,[5],inactive
same,outcome,[8],inactive
same,AC50,[9],15 µM (active) and 185 nM (active)
same,outcome,[9],inactive
same,AC50,[10],31.9 µM (active)
same,outcome,[10],inactive
same,AC50,[11],15 µM (active) and 1.45 µM (active) and 32.8 µM (active)
same,outcome,[12],inactive
same,AC50,[13],0.144 µM (active)
same,outcome,[13],inactive
same,AC50,[14],0.0903 µM (active)
same,outcome,[14],inactive
same,AC50,[15],0.449 µM (active)
same,outcome,[15],inactive
same,AC50,[16],30.8 µM (active)
same,outcome,[16],inactive
same,AC50,[17],0.0444 µM (active)
same,outcome,[17],inactive
same,AC50,[18],15 µM (active) and 2.79 µM (active) and 32.2 µM (active)
